Data on 34 compounds can be found in PubChem BioAssay (EPA / NIEHS).

Where “and” joins values, the source holds several entries; their conditions need not be identical. Equal values may be shown once. Calls of active or inactive are those of the source. The calls were made as follows: active = hit-call score of the fitted dose curve at least 0.9, where 1 is the maximum; inactive = score below 0.9.

One assay in a line: CCTE_Shafer_MEA_acute_spike_number: CCTE's Neural Acute Assay for Total Number of Spikes, Shafer Lab (AID 2284008).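 As to AC50: curve fitted for decrease in spike count so AC50 reflects inhibitors.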 The gist of the method:
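Read-out is the total spike count over 40 min, expressed as percent change from each well's own pre-treatment baseline and fitted in the loss direction against DMSO. Rat cortical neurons were exposed at 0.03-40 uM on DIV 13 or 15.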
With `CC#C[C@]1(O)CC[C@H]2[C@@H]3CCC4=CC(=O)CCC4=C3[C@@H](c3ccc(N(C)C)cc3)C[C@@]21C`, the half-maximal activity concentration (AC50) was 1.74 µM (active) and 2.84 µM (active).
For the compound `CC(=O)NC1(c2cccc(F)c2)CCN(CC[C@@]2(c3ccc(Cl)c(Cl)c3)CN(c3ccccc3)C(=O)CO2)CC1`, the AC50 is 1.47 µM (active).
With `O=C(O)c1ccccc1C(c1ccc(O)cc1)c1ccc(O)cc1`, the outcome was inactive.
In the case of `CC(C)CCCCCCOC(=O)CCCCC(=O)OCCCCCCC(C)C`, the call was inactive.

A short description of the next assay: CCTE_Shafer_MEA_acute_firing_rate_mean: CCTE's Neural Acute Assay for Mean Firing Rate, Shafer Lab (AID 2284009).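 Also: analyzed for loss of signal so actives lower firing rate relative to DMSO.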 A digest of the protocol:
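Spontaneous spiking of primary rat cortical networks, DIV 13/15, 37 C. Compound 0.03-40 uM, n ≥3 wells; 40 min baseline vs 40 min treated. Endpoint fitted in loss-of-signal direction against DMSO.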
Take `CC#C[C@]1(O)CC[C@H]2[C@@H]3CCC4=CC(=O)CCC4=C3[C@@H](c3ccc(N(C)C)cc3)C[C@@]21C`: the AC50 is 1.74 µM (active) and 2.84 µM (active).
The same measure, in the same setting: then `CC(=O)NC1(c2cccc(F)c2)CCN(CC[C@@]2(c3ccc(Cl)c(Cl)c3)CN(c3ccccc3)C(=O)CO2)CC1`, with 1.47 µM (active).
`O=C(O)c1ccccc1C(c1ccc(O)cc1)c1ccc(O)cc1`: the result was inactive.
Consider `CC(C)CCCCCCOC(=O)CCCCC(=O)OCCCCCCC(C)C`, for which the compound was classed as inactive.

The nature of a further assay: CCTE_Harrill_HTTr_Viability_MCF7: CCTE's 6-hour Cell Viability Assessment for the High-Throughput Transcriptomics (HTTr) Platform, in MCF-7 cells cultured in DMEM + 10% fetal bovine serum, Harrill Lab (AID 2284010). A digest of the protocol:
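PI exclusion, high-content imaging; 8-pt dilution series, 6 h exposure; bidirectional fit vs DMSO (neg. ctrl/baseline); gain of signal = loss of membrane integrity.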
`CC(C)(C)CC(C)(C)c1ccc(O)c(-n2nc3ccccc3n2)c1`: the result was inactive.
With `Cc1cc(C)c(O)c(C)c1`, the outcome was inactive.
The same measure, in the same setting: then `CCOC(=O)CC(O)(CC(=O)OCC)C(=O)OCC`, with “inactive”; and `CC#C[C@]1(O)CC[C@H]2[C@@H]3CCC4=CC(=O)CCC4=C3[C@@H](c3ccc(N(C)C)cc3)C[C@@]21C`, with “inactive”.
As for `CCCCCCCCC(=O)O`, the outcome was inactive.
In the case of `C[C@@H]1C[C@H]2[C@@H]3CCC4=CC(=O)C=C[C@]4(C)[C@@]3(F)[C@@H](O)C[C@]2(C)[C@@]1(O)C(=O)COP(=O)(O)O`, the outcome was inactive.
Still for that read-out and setting: in the case of `CC[C@H](C)[C@@H](C(=O)O)n1sc2ccccc2c1=O` it was “inactive”.
With `CCCCCCCC(=O)O`, the outcome was inactive.
The same measure, in the same setting: in the case of `CCN(CC)CCNc1ccc(CNC=O)c2sc3ccc(OC)cc3c(=O)c12` it was “inactive”; in that of `CCCCCCCCOC(=O)CCCCCCCCC(=O)OCCCCCCCC`, “inactive”.
In the case of `c1ccc2c(c1)Cc1ccccc1-2`, the result was inactive.
Still for that read-out and setting: in the case of `COc1ccc([N+](=O)[O-])cc1N` it was “inactive”; in that of `C=C(C)C(=O)OCCC(F)(F)C(F)(F)C(F)(F)C(F)(F)C(F)(F)C(F)(F)F`, “inactive”; in that of `CCCCCCC(=O)O`, “inactive”.
Turning to `CC(=O)NC1(c2cccc(F)c2)CCN(CC[C@@]2(c3ccc(Cl)c(Cl)c3)CN(c3ccccc3)C(=O)CO2)CC1`, the result was inactive.
With `OCCC(F)(F)C(F)(F)C(F)(F)C(F)(F)C(F)(F)C(F)(F)F`, the result was inactive.
For the compound `COC(=O)CCCCC(=O)OC`, the outcome was inactive.
As to `O=C(OCCOCCOC(=O)c1ccccc1)c1ccccc1`, the result was inactive.
Consider `C#C[C@]1(O)CC[C@H]2[C@@H]3CCC4=CC(=O)CC[C@@H]4[C@H]3CC[C@@]21C`, for which the outcome was inactive.
In the case of `O=C(O)c1ccccc1C(c1ccc(O)cc1)c1ccc(O)cc1`, the result was inactive.
As for `CCC(C)(C)C1CCC(O)CC1` (configuration not stated), the outcome was inactive.
In the case of `COCC(C)O` (configuration not stated), the outcome was inactive.
Turning to `CCCCC(CC)COC(=O)CCCCC(=O)OCC(CC)CCCC` (configuration not stated), the outcome was inactive.
Take `c1ccc2cc3c(ccc4ccccc43)cc2c1`: the outcome was inactive.
On to `CC(O)CO` (configuration not stated), for which the outcome was inactive.
Regarding `CC(C)(C)c1cccc(C(C)(C)C)c1O`, the outcome was inactive.
Consider `CCCCOCCO`, for which the outcome was inactive.
With `CC(C)CCCCCCOC(=O)CCCCC(=O)OCCCCCCC(C)C`, the outcome was inactive.
`Oc1cccc(O)c1`: the outcome was inactive.
Regarding `CC(O)C(=O)O` (configuration not stated), the result was inactive.
In the case of `CCCCC(CC)COC(=O)CCCCC(=O)OCc1ccccc1` (configuration not stated), the outcome was inactive.
Consider `CC1=C(/C=C/C(C)=C/C=C/C(C)=C/C(=O)O)C(C)(C)CCC1`, for which the outcome was inactive.
With `OC1CCCCC1`, the result was inactive.
For `O=C1OC2(c3ccccc31)c1cc(Br)c(O)c(Br)c1Oc1c2cc(Br)c(O)c1Br`, the outcome was inactive.

For orientation: AC50 means the midpoint of the concentration-response curve, whichever way the signal moves.
